Data taken from PubChem BioAssay AID652017 (The Scripps Research Institute Molecular Screening Center, 2013).
“And” between values parts separate entries of the source, which are not always exact repeats. Equal entries are not always repeated. Screen size: about 370,000 compounds; about 3,800 (1%) were called active. Rule as the data show it: active = activation above about 7.8%; inactive = the rest. The list comes from a sample in which actives are over-represented; it also holds similar structures and randomly drawn compounds.

Assay: SMARCA2 (BRM) function activators, primary screen, cell-based, luminescence, high throughput (AID 652017);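 also: 0% = vehicle wells and 100% = reference activator wells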
Details: MG213 cells, MMTV-luciferase reporter, dexamethasone, overnight; at 9.1 µM; hits give high values

activation, inactive:
O=C(CCCCCN1C(=O)C2C3C=CC(C3)C2C1=O)Nc1ccccc1 (configuration not stated) -2.37%, CC(=O)C1(C(=O)Nc2nccs2)CC(c2ccccc2C(F)(F)F)=NO1 (configuration not stated) -1.46%, CCOC(=O)N1CCN(C(=O)C[C@@H]2C(=O)N(CCc3ccc(Cl)cc3)C3=CCCC[C@]32C(=O)OCC)CC1 -1.86%, Cc1cnc(C(=O)N2CCCC(C(=O)c3ccc(C(F)(F)F)cc3)C2)cn1 (configuration not stated) 1.89%, C[C@H]1CCC/C=C/C(=O)c2c(O)cc(O)cc2CC(=O)O1 6.88%, C=CCN1[C@H](CC(C)C)COc2cccc(N3CCCC3)c2S1(=O)=O -1.47%, CCC(=O)Nc1ccc2c(c1)C(=O)N(C)[C@@H]1CC[C@@H](CC(=O)NCCc3ccccc3)O[C@H]1CO2 -2.13%, COc1ccccc1Cn1c(CO)nc2ccccc21 -2.13%, COc1cccc(/C=C/C(=O)Nc2ccc3c(c2)OCCO3)c1 5.29%, CN1CCc2c(sc3c2c(NCc2ccco2)nc2nnnn23)C1 0.32%, O=C(NCc1ccco1)C1CCCN(S(=O)(=O)c2ccc(Cl)s2)C1 (configuration not stated) -1.17%, Cc1ccn(CCC(=O)N2c3ccccc3CC2C)n1 (configuration not stated) -2.39%, CN(C(=O)CC1C(=O)NCCN1Cc1ccc2ccccc2c1)C1CCOCC1 (configuration not stated) -1.84%, COc1cccc(C(=O)NNS(=O)(=O)c2ccc(F)cc2)c1 -0.53%, CCS(=O)(=O)Nc1cc(C(=O)OC)ccc1C(=O)OC -0.18%, CC(C)CNS(=O)(=O)CC1NCCc2ccccc21 (configuration not stated) -3.17%, CN(C)/C=C/C(=O)c1cnc2sccn2c1=O -3.44%, OC(CCl)CCl -4.79%, O=C(Nc1ccccc1)N1CCN(Cc2nc3ccccc3c(=O)[nH]2)CC1 -4.04%, N#Cc1c(/N=C/N2CCCC2)oc(-c2ccccc2)c1-c1ccccc1 1.32%, CCCCNC(=O)C[C@@H]1C(=O)N(CCc2ccc(Cl)cc2)C2=CCCC[C@]21C(=O)OCC -0.47%, CCS(=O)(=O)c1ccc2oc(SCC(=O)N3c4ccccc4CC3C)nc2c1 (configuration not stated) 0.08%, CC(C)C(=O)NC(NC(=S)NC1CCS(=O)(=O)C1)C(Cl)(Cl)Cl (configuration not stated) 1.31%, COc1ccccc1C(=O)NCCC(=O)NC1=NCCS1 -1.3%, CCOC(=O)[C@@]12CCC3=C1N(CCC3)C(=O)[C@H](CC(=O)N1CCN(C(=O)c3ccco3)CC1)C2 -0.99%, CSc1ccc(/C=C/C(=O)NC23CC4CC(CC(C4)C2)C3)cc1 1.32%, O=C1NC[C@H](Cc2ccc(O)cc2)N(C[C@@H]2CCCN2C[C@H](Cc2ccccc2)N2C[C@H](Cc3ccccc3)N(CC3CCCCC3)C(=O)C2=O)C1=O -2.98%, COc1ccc(CCN2C(=O)CC(N3CCC(C(N)=O)CC3)C2=O)cc1OC (configuration not stated) -1.41%, Cc1cccc(C2C3=C(CCCC3=O)N=C3c4ccccc4C(=O)C32)c1 (configuration not stated) 1.45%, C=CCOc1ccc(Cl)cc1CNCCCN1CCOCC1 -1.83%, O=C(NCc1cccs1)C1CCCN(S(=O)(=O)c2ccc([N+](=O)[O-])cc2)C1 (configuration not stated) 0.22%, COC(=O)c1ccccc1-n1cc(COC(=O)NCCc2ccccc2)nn1 -2.76%, CC(=O)Cn1ncc(N2CCOCC2)c(Br)c1=O -2.3%, FC(F)(F)c1cccc(Cn2ccc3ccc(-c4ccc5ccn(Cc6ccccc6)c5c4)cc32)c1 -1.65%, COC(=O)Cc1nnn2c1[C@H](C)[C@H](c1ccccc1Br)OCC2 -2.14%, Cc1ccc(S(=O)(=O)N(CC(=O)Nc2cccc([N+](=O)[O-])c2)Cc2ccc(Cl)cc2)cc1 -2.5%, CCOC(=O)CNc1nc2ccccc2n2c(C)nnc12 -1.96%, O=C(CSc1nc2ccccc2n1Cc1ccccc1Cl)N/N=C\c1c[nH]c2ccccc12 -4.04%, CC(C)CCC(C)NC(=O)c1ccc2nccnc2c1 (configuration not stated) 0.02%, COc1ccc(-n2c(SCC(=O)Nc3ccc4cn[nH]c4c3)nnc2-c2cccnc2)cc1 6.71%, C=CS(=O)(=O)N(Cc1nnn(Cc2ccccc2)c1Br)[C@H](C(=O)OC)C(C)C 3.93%, COC(=O)[C@]1(C#N)CC(=O)N(CC2CCCCC2)[C@@H]1c1ccccc1 -6.17%, Cc1nc2ccc(C(=O)N3CCN(C(=O)C(C)(C)C)CC3)cc2n1C1CCCC1 -3.37%, CN1C(=O)c2cc(NS(C)(=O)=O)ccc2OC[C@@H]2O[C@@H](CC(=O)NCc3ccc(-c4ccccc4)cc3)CC[C@H]21 0.34%, CN(C)[C@H]1CCN(c2cccc3c2S(=O)(=O)N2CC[C@H](C2)O3)C1 0.57%, COc1ccccc1C(=O)NC1CCCCN(C(C)C)C1=O (configuration not stated) -0.79%, COC(=O)[C@]12C[C@H](CC(=O)NCc3cccc4ccccc34)C(=O)N(CCc3ccc(OC)c(OC)c3)C1=C[C@H](C1CCCC1)O[C@@H]2C -1.03%, COc1ccc2c(c1)CN1CN(CCc3ccccc3)S(=O)(=O)CC21 (configuration not stated) 5.9%, COC(=O)[C@]12C[C@H](CC(=O)NCc3ccccc3)C(=O)N(CCc3ccc(OC)c(OC)c3)C1=C[C@H](C(C)(C)C)O[C@@H]2C -3.03%, Cc1ccc(/C=N/NC(=O)COc2ccccc2-c2ccccc2)cc1 -0.77%, COc1ccc(CN2CC[C@H]3C=CC[C@@H](C(=O)N4CCOCC4)[C@H]3C2=O)cc1OC 1.07%, CCCCn1c(SCC(=O)NCC2CCCO2)nc2ccc(N3CCOCC3)cc2c1=O (configuration not stated) -3.78%, CC(=O)c1sc(N)nc1C -0.52% and -1.75%, COc1ccc(-n2c(SC)nc(O)cc2=O)cc1 -1.4%, O=C(CSc1nnc(-c2ccccn2)n1-c1ccc(Cl)cc1)Nc1ccccc1-c1ccccc1 -4.51%, CCOC(=O)C(=O)N(Cc1ccccc1)c1ccccc1C(=O)Nc1cc(OC)ccc1OC -5.19%, O=S1(=O)c2c(NCc3ccco3)cccc2Oc2ccccc2CN1Cc1cn(Cc2cccc(C(F)(F)F)c2)nn1 -3.67%, COC(=O)CCC(=O)N1CCCC(CO)(Cc2ccccc2)C1 (configuration not stated) 3.15%, C/C(=N\c1nc2ccccc2n1C)c1cc(Cl)ccc1O 0.8%, O=C(C1CCCO1)N(Cc1ccccc1)c1ccccc1 (configuration not stated) -1.33%, Cc1cccc(C(=O)Nc2ccc(C(=O)/C=C/c3cccs3)cc2)c1 7.01%, COc1cc(CNCc2ccc(OC)c3ccccc23)cc(OC)c1OC -2.64%, CCCCSCCCNC(=O)C1CCC(CNS(=O)(=O)c2ccc(NC(C)=O)cc2)CC1 (configuration not stated) -2.92%, COCC1CCN(C(=O)C2CCC(=O)N(CC3CCCCC3)C2)CC1 (configuration not stated) -3.22%, CC(=O)Nc1cccc(-c2cc(NC(C)=O)c3ncc(-c4ccccc4)n3c2)c1 -12.2%, COC(=O)[C@H](C(C)C)N1CCc2nnn(Cc3ccc(C)cc3)c2-c2ccccc2S1(=O)=O -3.89%, Cc1ccccc1CN1CCNC(=O)C1CC(=O)NCCC1=CCCCC1 (configuration not stated) 5.02%

activation, active:
CC(C)(C)C(=O)CSc1nc2ccccc2o1 8.4%, O=C1/C(=C\c2ccc([N+](=O)[O-])cc2)CS(=O)(=O)C/C1=C/c1ccc([N+](=O)[O-])cc1 16.5%, Cc1ccc(F)c(NC(=O)CCc2ccccc2)c1 11.3%, COc1ccc(C(=O)Nc2sc(C)c(C)c2CN2CCOCC2)cc1 8.14%, Cc1cc(C)nc(Nc2n[nH]c(-c3ccccc3N)n2)n1 8.89%, CN(C)CCNC(=O)c1cccc(-c2cnc3c(NC=O)cc(-c4cccc(C(F)(F)F)c4)cn23)c1 21.3%, CC(=O)c1ccc(NC(=O)c2sc3nc4n(c(=O)c3c2C)CCCCC4)cc1 9.72%, COc1ccc2ccccc2c1CNCc1ccccn1 8.32%, Fc1ccc(CNc2nc3ccccc3n3nnnc23)cc1 10.3%, COc1ccc(C(=O)N/N=c2\oc3ccccc3cc2C(N)=O)cc1 9.22%, Fc1ccc(/C=N/Nc2nc(-c3cccnc3)nc3ccccc23)cc1 11.3%, Cc1ccc(-n2c(SCC(=O)N3CCC(C(=O)O)CC3)nc3ccccc3c2=O)cc1C 9%, C/C(CC(=O)NC(C)(C)C)=N\NC(=O)c1ccco1 8.95%, Oc1cccc2ccc(/C=C/c3ccc(Br)s3)nc12 10.9%, Cn1c(-c2ccc(F)cc2)cc2onc(-c3ccccc3Cl)c2c1=O 9.9%, CC(C)Cc1nnc(NC(=O)CCNC(=O)c2ccccc2Cl)s1 9.18%, COc1ccc(Cn2c(C)c(C)c(C#N)c2NC(=O)Nc2ccc(F)cc2)cc1 13.3%, CC1CCCCC1NC(=O)CN1CCC(O)(c2ccc3c(c2)OCO3)CC1 (configuration not stated) 8.42%, COc1cccc(C(=O)Nc2cc3c(cc2Br)OCCCO3)c1 11%, COc1cccc(OCCOc2cccc(/C=N/n3cnnc3)c2)c1 10.1%
